Only some compounds are listed: those with a hit (about 2.8% of all), similar ones and a draw of the others.
POLK inh: DNA polymerase kappa (human) inhibition; Q9UBT6; purified Pol kappa, fluorescent DNA synthesis assay, 10 min; Potency, µM (top dose mostly 107 µM), inactives show top-dose activity, negative = inhibition, usual class: inhibitors; 400,000 compounds, 0.53% hits; AID 588579; note: potency is the fitted concentration of half-maximal effect; % is set by controls: 0 for no effect and ±100 for the full control effect
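Kinetic fluorescence readout at 0 and 10 min followed reaction start with substrate at 50 nM final. Beforehand, enzyme (10 nM Pol kappa) stood 15 min with compound at room temperature; buffer-only wells were negative controls.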
Pol beta inh: inhibitors of human DNA polymerase beta; 340,000 compounds, 1.3% hits; Pol beta primer extension/strand displacement, fluorescence kinetic; Potency, µM (series often up to 114 µM), inactives show at the top dose activity change, negative = inhibition, most hits filed as inhibitors; AID 485314; P06746; note: potency is the fitted concentration of half-maximal effect; % is set by controls: 0 for no effect and ±100 for the full control effect
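Values derive from four-parameter Hill fits of normalized kinetic data: reads at 0 and 10 min following addition of 50 nM substrate to 10 nM Pol beta preincubated 15 min with compound.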
Pol eta inh: blocks human DNA polymerase eta activity | Q9Y253 | recombinant Pol eta, fluorescent DNA replication assay | Potency, µM (top dose mostly 114 µM), for inactives: top-dose activity change, negative = inhibition, actives largely listed as inhibitors | 390,000 compounds, 1.2% hits | AID 588591; note: potency is the fitted concentration of half-maximal effect; % is set by controls: 0 for no effect and ±100 for the full control effect
Target sequence (Q9Y253 whole entry, looked up): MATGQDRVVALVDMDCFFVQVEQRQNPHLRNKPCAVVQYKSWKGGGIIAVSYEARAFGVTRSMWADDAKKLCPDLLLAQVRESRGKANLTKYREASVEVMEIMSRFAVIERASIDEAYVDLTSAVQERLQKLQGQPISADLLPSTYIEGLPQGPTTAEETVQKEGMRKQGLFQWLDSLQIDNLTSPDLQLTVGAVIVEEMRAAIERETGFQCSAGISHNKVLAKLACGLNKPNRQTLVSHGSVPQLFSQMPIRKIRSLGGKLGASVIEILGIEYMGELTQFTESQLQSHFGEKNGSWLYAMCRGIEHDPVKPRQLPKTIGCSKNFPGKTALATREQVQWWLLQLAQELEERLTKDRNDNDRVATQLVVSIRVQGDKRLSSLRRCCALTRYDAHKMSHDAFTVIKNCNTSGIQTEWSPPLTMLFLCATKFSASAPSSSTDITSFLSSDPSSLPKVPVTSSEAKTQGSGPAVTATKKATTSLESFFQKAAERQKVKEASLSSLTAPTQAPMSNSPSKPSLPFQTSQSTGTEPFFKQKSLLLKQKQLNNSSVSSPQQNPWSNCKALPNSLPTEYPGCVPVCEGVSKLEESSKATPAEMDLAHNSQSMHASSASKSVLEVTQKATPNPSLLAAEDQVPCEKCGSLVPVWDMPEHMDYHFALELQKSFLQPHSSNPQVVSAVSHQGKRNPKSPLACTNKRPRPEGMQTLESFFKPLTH
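Pol eta at 10 nM preincubated with compounds 15 min at room temperature; reaction started with fluorescent substrate (50 nM final) and read kinetically at 0 and 10 min.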
PI5P4K alpha inh: blocks human PI5P4K alpha kinase activity. P48426. PI5P4Kalpha enzyme, ADP-Glo luminescence, 60 min; stronger effect = lower value. max response, %. 330,000 compounds, 1.2% hits; active = max response of -50% or lower; inconclusive = between -30% and -50%; inactive = -30% or higher; note: value at the top dose of about 77 µM; % is set by controls: 0 for no effect and ±100 for the full control effect
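PI5P4Kalpha ADP-Glo assay; 5 microM ATP final; 60 min RT reaction; HEPES pH 7.4/EGTA/CHAPS, 5% DMSO; controls lacking substrate or enzyme; luminescent end-point.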
WRN helicase inh: inhibitors of human WRN helicase; 360,000 compounds, 0.46% hits; WRN helicase unwinding, fluorescent forked duplex, kinetic; Potency, µM (series often up to 114 µM), inactives show top-dose activity change, negative = inhibition, most hits filed as inhibitors; note: potency is the fitted concentration of half-maximal effect; % is set by controls: 0 for no effect and ±100 for the full control effect; nearly all actives have a fitted effect of over 55% in size
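WRN at 20 nM final preincubated with compound 15 min at room temperature; reaction started with 100 nM fluorophore/quencher forked duplex oligonucleotide and 2 mM ATP final. Unwinding followed kinetically by red fluorescence (ex 525, em 598 nm).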
Pol iota inh: inhibitors of human DNA polymerase iota; Q9UNA4; Pol iota fluorescent replication assay, 10 min; Potency, µM (top dose mostly 115 µM), for the others: at the top dose activity, negative = inhibition, usual class: inhibitors; 390,000 compounds, 1% hits; note: potency is the fitted concentration of half-maximal effect
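Fluorescent replication assay read twice, at 0 min and 10 min after adding 50 nM (final) substrate. Enzyme (10 nM) and compounds were first incubated 15 min at room temperature; enzyme-free buffer wells were negative controls.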
An asterisk follows results filed as active; ? = inconclusive; . = not tested or not shown; ! = not confirmed by another sample; [ ] = remark or other dose. Unless noted, calls come from the whole dose curve; as a rule, active = well fitted curve in the direction sought with a large enough effect; inconclusive = small, poorly fitted or top-dose-only effect, or another doubt; inactive = no such curve, though single readings can be large; an effect the other way counts as inactive or inconclusive.

SMILES | POLK inh | Pol beta inh | Pol eta inh | PI5P4K alpha inh | WRN helicase inh | Pol iota inh
Cc1ccc(C(=O)CSc2nnc(-c3ccco3)n2C)cc1 | -19% | 60% | -4% | -56* | ? | 21%
CN1C(=O)NC(c2ccccc2)C2=C1CN(c1ccc3ccccc3c1)C2=O (stereo unspecified) | -4% | -10% | 11µM* | -15 | -16%[11.6 µM] | 9%
Cc1cc(Nc2ccccc2F)n2nc(-c3ccccc3)nc2n1 | -8% | 1% | -7% | . | . | -9%
CO/N=C(/C(=O)NC1C(=O)N2C(C(=O)O)=C(COC(N)=O)CSC12)c1ccco1 (stereo unspecified) | 35µM* | . | . | . | . | .
COCCCNS(=O)(=O)c1cc2c3c(c1)C(C)C(=O)N3CCC2 (stereo unspecified) | -1% | 15% | -1% | -1 | 3% | 11%
Cc1cccc(NC(=O)Cn2cc(C(=O)C3CCCCC3)c3ccccc32)c1 | 15% | 8% | -20% | . | . | 23%
O=C(CSc1nc(O)cc(=O)[nH]1)Nc1ccc2c(c1)CCC2 | 79µM* | ? | -17% | . | ? | 16µM*
O=C(O)c1ccc(N2Cc3ccccc3C2)cc1O | ? | 45µM* | 5.6µM* | . | -28% | ?
O=C(COc1ccc(/C=N/NC(=O)c2cc3ccccc3o2)cc1Br)Nc1ccccc1 | -5% | 5.6µM* | 0.89µM* | -22 | -15% | ?
C=CCn1c(COc2cccc(C)c2)nnc1SCC(=O)NC(=O)NCc1ccco1 | ? | 20µM* | ? | . | -8%[11.6 µM] | 71µM*
Cc1nc2nc(C)c(CCC(=O)NCCCN3CCN(c4cccc(Cl)c4)CC3)c(C)n2n1 | 3% | 15% | -6% | -6 | -10%[57.1 µM] | 32µM*!
CC(=O)Nc1ccc(NC(=O)C(C)OC(=O)c2ccc3[nH]c(C)c(C)c3c2)cc1 (stereo unspecified) | 1% | . | 1% | -1 | -8% | -9%
N#Cc1ccccc1CSc1nnc(-c2ccccc2)o1 | 3% | 19% | 3% | . | . | -13%
CCOc1cccc(C(=O)c2ccc(O)c(O)c2O)c1 | 4.5µM* | . | . | . | . | .
COc1cccc(CNCCO)c1OCc1ccc(Cl)cc1 | -23% | 9% | -19% | -3 | 3% | -5%
O=C(/C=C/c1ccccc1)/C=C/c1ccccc1 | -11% | 24% | 18µM* | -1 | ? | ?
Cc1ccc(OCc2csc(N)n2)cc1 | 3% | 14% | 2% | 2 | -7% | 111%
Cc1oc(C)c2c(=O)cc(-c3ccc4c(c3)OCO4)cc(OC(=O)c3ccccc3Cl)c12 | ? | 18µM* | ? | . | . | 79µM*
CCN(Cc1nc2ccccc2c(=O)[nH]1)C(=O)COc1ccccc1-c1ccccc1 | 7% | . | -17% | 0 | 0% | 12%
C=Cc1ccc(Cn2c(=O)n(-c3cccc(Cl)c3)c(=O)c3c4c(sc32)CN(C(C)=O)CC4)cc1 | -14% | -32% | -12% | . | . | 7%
O=C(Cc1cccs1)N/N=C/C=C\c1ccco1 | ? | ? | 50µM* | -29 | ? | ?
CCC(CN(C)C)Oc1cc(NCc2ccccc2)c2ncn(C(C)C)c2c1 (stereo unspecified) | -12% | . | -17% | -29 | 3% | 14µM*
CCSc1ccc2nnc(-c3cccs3)n2n1 | -7% | -4% | 11% | -7 | -9% | 56%
O=C(N/N=C/c1ccc(N2CCOCC2)cc1)c1ccc(NS(=O)(=O)c2cccs2)cc1 | -9% | 0% | -8% | 9 | -11% | 28%
COC(=O)CN1C(=O)COc2ccc(S(=O)(=O)N3CCCCCC3)cc21 | 4% | 7% | -8% | 1 | 6% | 44%
SMILES | POLK inh | Pol beta inh | Pol eta inh | PI5P4K alpha inh | WRN helicase inh | Pol iota inh
O=C1NC(=S)N/C1=C/c1cccn1-c1ccc([N+](=O)[O-])cc1 | ? | 7.9µM* | ? | -55* | -7% | 56µM*
CCCn1c(/N=C/c2ccccc2O)nc2ccccc21 | 0% | 54% | ? | 1 | -8% | 1%
COc1ccc(/C=N/NC(=O)c2cccc(S(=O)(=O)N3CCCC3)c2)cc1O | -15% | . | -8% | -1 | -16% | 7%
O=C(COc1ccc(Cl)cc1)Nc1sc2c(c1C(=O)Nc1cccc(Cl)c1)CCCC2 | 0% | -21% | -11% | . | . | -17%
O=S(=O)(Nc1ccccc1N1CCCC1)c1ccccc1C(F)(F)F | . | . | -10% | 2 | -8% | .
CCN(C(=O)COC(=O)c1cccnc1SC)C1CCCCC1 | -2% | . | -23% | 19 | 2% | 26%
CC1=NN(c2ccccc2)C(=O)/C1=C\c1ccc(Oc2ccc([N+](=O)[O-])cc2[N+](=O)[O-])cc1 | -13% | -3% | 50µM* | -29 | -36%[57.1 µM] | 1.8µM*
C=C(C)C(=O)Nc1cccc(C2=NOC3(C2)C[C@@H](C(N)=O)N(C(=O)[C@H]2CCC(=O)N2)C3)c1 (stereo partly specified) | -11% | 56µM* | 1% | 0 | 3% | -6%
N/C(=N\OC(=O)c1ccc(F)cc1)c1nonc1N | 0% | 39% | -13% | -17 | -15% | 1%
S=c1[nH]c(=S)c2[nH]cnc2[nH]1 | -11% | . | . | . | . | 79µM*
O=C(CCN1C(=O)/C(=C\c2ccccc2)SC1=S)Nc1ccc(C(=O)O)cc1 | ? | ? | -24% | -6 | ? | 26%
COc1ccc(CC2=CC(=O)c3ccccc3C2=O)cc1 | -11% | -2% | ? | ? | -9%[11.6 µM] | 10µM*
Cc1ccc(Nc2n[nH]c(=S)s2)c(C)c1 | . | . | 0% | -88* | -2% | .
N/C(=N\N=C\c1ccnc2ccccc12)SC1CC(=O)N(c2ccc(Br)cc2)C1=O (stereo unspecified) | -5% | ? | 25µM* | 0 | 0% | 3%
Clc1ccc(OCc2nc(-c3ccc(-n4cccc4)cc3)no2)cc1 | -22% | 0% | -9% | . | . | 89µM*
C=CCNS(=O)(=O)c1cc2c3c(c1)CCN3C(=O)CC2 | 79µM* | 1% | -4% | 0 | 4%[11.6 µM] | 28µM*
O=C(N/N=C/c1c(O)ccc2ccccc12)c1cccnc1 | -9% | -5% | -17% | 2 | 0% | 8%
COc1cc(/C=N/N2C(=O)CSC2=S)ccc1O | 79µM* | -5% | -9% | -51* | ? | 13µM*
O=C(O)Cn1cc(/C=N/NC(=O)c2cc3cc(Br)ccc3o2)c2ccccc21 | -25% | ? | -22% | -75* | ? | 71µM*
CC(=O)Nc1ccc(Sc2ccccc2C(=O)Nc2ccc(F)cc2)cn1 | -9% | 1% | 0% | -14 | 7%[57.1 µM] | 85%
